# Data as given in PubChem BioAssay (EPA / NIEHS).
# Results filed as inconclusive are left out. Activity calls are given as the source filed them. The calls were made as follows: active = hit-call score of the fitted dose curve at least 0.9, where 1 is the maximum; inconclusive = response in the unintended direction; inactive = score below 0.9.
# How the values were obtained:
# [1] = target: Peroxisome proliferator-activated receptor gamma (Homo sapiens) (UniProt P37231); assay: ATG_PPARg_TRANS: Attagene TRANS-FACTORIAL HepG2 Assay for human Peroxisome Proliferator-activated Receptor-gamma (PPARg) (AID 2283007)
# Chain of Peroxisome proliferator-activated receptor gamma (Homo sapiens) (P37231 whole entry, looked up, the tested form may be a part): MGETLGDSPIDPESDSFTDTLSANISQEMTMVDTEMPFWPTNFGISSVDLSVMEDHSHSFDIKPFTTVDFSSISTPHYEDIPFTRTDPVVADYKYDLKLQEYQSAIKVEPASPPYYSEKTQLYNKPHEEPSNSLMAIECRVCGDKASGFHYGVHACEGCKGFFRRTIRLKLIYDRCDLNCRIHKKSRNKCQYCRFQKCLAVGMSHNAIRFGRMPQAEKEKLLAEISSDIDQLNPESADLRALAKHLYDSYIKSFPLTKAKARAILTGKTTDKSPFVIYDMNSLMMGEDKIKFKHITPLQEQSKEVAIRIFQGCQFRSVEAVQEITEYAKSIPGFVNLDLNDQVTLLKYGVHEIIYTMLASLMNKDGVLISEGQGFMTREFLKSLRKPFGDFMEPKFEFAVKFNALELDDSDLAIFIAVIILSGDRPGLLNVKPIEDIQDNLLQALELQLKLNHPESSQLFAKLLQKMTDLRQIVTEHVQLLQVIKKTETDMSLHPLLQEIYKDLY
# How it was run: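 After 24 h of chemical exposure, transfected HepG2 cells carrying PPARγ-Gal4 chimera reporter constructs are lysed for RNA. Reporter transcripts are measured by RT-PCR and capillary electrophoresis with fluorescent labelling, and gain of signal is fitted versus DMSO.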
# [2] = target: Nuclear receptor subfamily 1 group I member 2 (Homo sapiens) (UniProt O75469); assay: ATG_PXR_TRANS: Attagene TRANS-FACTORIAL HepG2 Assay for human Pregnane X Receptor (PXR) (AID 2283008)
# Chain of Nuclear receptor subfamily 1 group I member 2 (Homo sapiens) (O75469 whole entry, looked up, the tested form may be a part): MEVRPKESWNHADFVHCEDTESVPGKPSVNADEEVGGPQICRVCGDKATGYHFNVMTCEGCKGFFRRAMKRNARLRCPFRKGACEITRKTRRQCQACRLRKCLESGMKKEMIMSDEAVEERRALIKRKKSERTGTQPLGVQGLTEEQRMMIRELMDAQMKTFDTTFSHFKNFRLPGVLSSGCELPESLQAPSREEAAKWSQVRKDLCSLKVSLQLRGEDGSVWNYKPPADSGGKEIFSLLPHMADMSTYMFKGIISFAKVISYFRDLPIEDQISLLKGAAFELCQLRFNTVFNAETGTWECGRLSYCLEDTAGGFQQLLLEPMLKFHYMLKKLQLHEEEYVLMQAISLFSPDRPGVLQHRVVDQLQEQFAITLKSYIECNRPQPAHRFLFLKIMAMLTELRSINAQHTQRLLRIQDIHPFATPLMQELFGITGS
# How it was run: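 Transactivation by exogenous PXR–GAL4 fusion measured as reporter transcript induction after 24 h compound treatment of transfected human HepG2 cells. Read-out via RT-PCR and capillary electrophoresis of labelled fragments, fitted upward relative to DMSO.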
# [3] = target: Retinoic acid receptor alpha (Homo sapiens) (UniProt P10276); assay: ATG_RARa_TRANS: Attagene TRANS-FACTORIAL HepG2 Assay for human Retinoic Acid Receptor alpha (RARa) (AID 2283005)
# Chain of Retinoic acid receptor alpha (Homo sapiens) (P10276 whole entry, looked up, the tested form may be a part): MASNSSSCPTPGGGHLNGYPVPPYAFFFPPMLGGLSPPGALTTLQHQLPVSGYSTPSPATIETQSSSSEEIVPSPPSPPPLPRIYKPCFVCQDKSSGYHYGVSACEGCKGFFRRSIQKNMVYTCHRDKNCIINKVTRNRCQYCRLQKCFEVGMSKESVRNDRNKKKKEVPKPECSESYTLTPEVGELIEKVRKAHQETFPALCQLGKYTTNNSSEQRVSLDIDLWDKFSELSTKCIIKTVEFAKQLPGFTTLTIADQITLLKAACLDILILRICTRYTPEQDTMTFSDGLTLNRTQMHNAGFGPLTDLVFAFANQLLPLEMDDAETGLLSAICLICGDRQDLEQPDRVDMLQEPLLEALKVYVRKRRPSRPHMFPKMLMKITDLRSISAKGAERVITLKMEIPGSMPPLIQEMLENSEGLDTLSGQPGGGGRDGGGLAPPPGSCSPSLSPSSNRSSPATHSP
# How it was run: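 HepG2 transiently transfected with multiplex GAL4-UAS reporter units including a human RARa–GAL4 chimera; 24 h compound exposure. Reporter mRNA quantified by RT-PCR, 6-FAM labeling and capillary electrophoresis; gain of signal versus DMSO.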
# [4] = target: human Retinoic Acid Receptor gamma (RARg), RARG (gene 5916) (UniProt P13631); assay: ATG_RARg_TRANS: Attagene TRANS-FACTORIAL HepG2 Assay for human Retinoic Acid Receptor gamma (RARg) (AID 2283009)
# Chain of human Retinoic Acid Receptor gamma (RARg), RARG (gene 5916) (P13631 whole entry, looked up, the tested form may be a part): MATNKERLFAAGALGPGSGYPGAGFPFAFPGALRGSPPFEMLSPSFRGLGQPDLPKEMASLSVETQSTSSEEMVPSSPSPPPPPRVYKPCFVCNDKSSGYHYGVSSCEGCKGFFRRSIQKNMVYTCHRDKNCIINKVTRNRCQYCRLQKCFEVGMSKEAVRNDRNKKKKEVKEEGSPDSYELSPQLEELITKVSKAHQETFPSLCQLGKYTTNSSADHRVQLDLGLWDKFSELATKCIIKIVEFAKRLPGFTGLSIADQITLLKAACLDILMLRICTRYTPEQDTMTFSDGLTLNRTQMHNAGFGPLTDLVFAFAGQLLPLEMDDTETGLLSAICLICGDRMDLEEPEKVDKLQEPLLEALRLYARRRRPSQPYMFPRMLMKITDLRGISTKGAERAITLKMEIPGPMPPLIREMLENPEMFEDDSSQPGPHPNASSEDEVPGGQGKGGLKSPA
# How it was run: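 Readout: reporter transcript levels via RT-PCR, 6-FAM primer-extension labelling, HpaI digestion and capillary electrophoresis. Cells: HepG2 carrying transfected RARg-GAL4 chimera plus UAS reporter set. Dosing 24 h; DMSO negative control.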
# [5] = target: human RAR-related Orphan Receptor beta (RORb), RORB (gene 6096) (UniProt Q92753); assay: ATG_RORb_TRANS: Attagene TRANS-FACTORIAL HepG2 Assay for human RAR-related Orphan Receptor beta (RORb) (AID 2283010)
# Chain of human RAR-related Orphan Receptor beta (RORb), RORB (gene 6096) (Q92753 whole entry, looked up, the tested form may be a part): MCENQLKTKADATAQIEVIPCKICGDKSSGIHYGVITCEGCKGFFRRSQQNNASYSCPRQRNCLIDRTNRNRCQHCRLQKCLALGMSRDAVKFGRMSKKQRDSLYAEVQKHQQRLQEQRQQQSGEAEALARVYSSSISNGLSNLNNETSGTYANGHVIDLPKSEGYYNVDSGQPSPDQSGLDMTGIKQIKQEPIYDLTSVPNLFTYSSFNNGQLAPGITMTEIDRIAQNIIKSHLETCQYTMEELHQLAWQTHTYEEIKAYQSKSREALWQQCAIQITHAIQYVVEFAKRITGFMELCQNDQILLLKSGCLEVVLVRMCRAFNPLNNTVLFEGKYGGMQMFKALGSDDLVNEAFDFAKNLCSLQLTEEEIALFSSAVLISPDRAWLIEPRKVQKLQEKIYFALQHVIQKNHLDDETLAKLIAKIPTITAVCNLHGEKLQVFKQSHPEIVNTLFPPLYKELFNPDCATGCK
# How it was run: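 HepG2, transient MRTU transfection (GAL4-UAS reporters, exogenous NR-Gal4 chimeras); 24 h compound exposure; total RNA → RT-PCR → 6-FAM primer extension → HpaI digest → CE fluorescence. Positive direction vs DMSO baseline.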
smiles,measurement,setting,value
CC(C)=CCC[C@H](C)CCO,outcome,[1],inactive
same,outcome,[2],inactive
C=CC(=O)NC(C)(C)CS(=O)(=O)O,outcome,[3],inactive
same,outcome,[1],inactive
CO[Si](CCC1CCC2OC2C1)(OC)OC (configuration not stated),outcome,[1],inactive
CCOC(=O)CC,outcome,[1],inactive
same,outcome,[2],inactive
NNC(=O)c1cccc(C(=O)NN)c1,outcome,[2],inactive
same,outcome,[4],inactive
SCCc1cnccn1,outcome,[2],inactive
CC(C)(C)c1ccc(N)cc1,outcome,[1],inactive
same,outcome,[2],inactive
same,outcome,[5],inactive
Cn1c([N+](=O)[O-])cnc1COC(N)=O,outcome,[3],inactive
C[C@]12CCC(=O)C=C1CC[C@@H]1[C@@H]2C(=O)C[C@@]2(C)[C@H]1CC[C@]2(O)C(=O)CO,outcome,[1],inactive
same,AC50,[2],26.9 µM (active)
CC(C)CC(O)Cc1ccccc1 (configuration not stated),outcome,[3],inactive
same,outcome,[2],inactive
same,outcome,[4],inactive
CC(C)c1ccc2cc(C(C)C)ccc2c1,outcome,[1],inactive
same,AC50,[2],7.42 µM (active)
CNC(=S)N(C)C,outcome,[3],inactive
same,outcome,[1],inactive
same,outcome,[2],inactive
CC(=O)OCc1ccco1,outcome,[3],inactive
same,outcome,[1],inactive
same,outcome,[2],inactive
same,outcome,[5],inactive
CCCCC(CC)CCC(CC(C)C)OS(=O)(=O)O (configuration not stated),AC50,[2],5.35 µM (active)
same,outcome,[5],inactive
CC1(C)O[C@@H]2C[C@H]3[C@@H]4C[C@H](F)C5=CC(=O)CC[C@]5(C)[C@H]4[C@@H](O)C[C@]3(C)[C@]2(C(=O)CO)O1,AC50,[2],27 µM (active)
Cn1c(=O)[nH]c2ncn(C)c2c1=O,outcome,[3],inactive
same,outcome,[2],inactive
same,outcome,[4],inactive
CC(CC=O)c1ccccc1 (configuration not stated),AC50,[1],56.2 µM (active)
same,AC50,[2],5.22 µM (active)
O=CN1CCCCC1,outcome,[3],inactive
OCCCS,outcome,[1],inactive
c1cc(N(CC2CO2)CC2CO2)ccc1OCC1CO1 (configuration not stated),outcome,[2],inactive
same,outcome,[4],inactive
ON(Cc1ccccc1)Cc1ccccc1,AC50,[2],17.2 µM (active)
same,outcome,[4],inactive
O=C(O)C(c1ccc(Cl)cc1)c1ccc(Cl)cc1,outcome,[2],inactive
CCOC(F)(F)C(F)(F)C(F)(F)C(F)(F)F,outcome,[1],inactive
same,outcome,[2],inactive
CCCCCc1ccc(Cl)cc1,outcome,[1],inactive
same,outcome,[2],inactive
CC1=CC[C@H]2C[C@@H]1C2(C)C,outcome,[3],inactive
same,outcome,[1],inactive
same,outcome,[2],inactive
CCC(=O)Oc1ccc(/C(CC)=C(\CC)c2ccc(OC(=O)CC)cc2)cc1,AC50,[1],18.5 µM (active)
same,AC50,[2],4.5 µM (active)
C=C(C)[C@H]1CC=C(C)CC1,outcome,[3],inactive
same,outcome,[2],inactive
same,outcome,[4],inactive
same,outcome,[5],inactive
Cc1ccc([N+](=O)[O-])cc1S(=O)(=O)O,outcome,[1],inactive
same,outcome,[2],inactive
same,outcome,[5],inactive
C1CN(SSN2CCOCC2)CCO1,outcome,[1],inactive
same,outcome,[2],inactive
OC1CCCC1,outcome,[3],inactive
same,outcome,[5],inactive
C=C(C)[C@@H]1CCC2=CCC[C@@H](C)[C@]2(C)C1,outcome,[1],inactive
same,AC50,[2],2.72 µM (active)
C[Si](C)(CCCN)O[Si](C)(C)CCCN,outcome,[2],inactive
same,outcome,[4],inactive
CCCC(=O)OCc1ccccc1,outcome,[3],inactive
CC(=O)C=CC1C(C)=CCC(C)C1(C)C (configuration not stated),outcome,[1],inactive
same,AC50,[2],1.42 µM (active)
O=C(/C=C/C=C/c1ccc2c(c1)OCO2)N1CCCCC1,AC50,[1],6.43 µM (active)
same,AC50,[2],0.893 µM (active)
